Insulin prom inh: TRM-6 insulin promoter activity inhibition. TRM-6 cells (human fetal islet line), insulin promoter-eGFP reporter, imaging; reporter expression induced with tamoxifen. inhibition, % at 2 µM. 130,000 tested, 0.9% active;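 active means inhibition above the mean plus 3 SD, with well images judged a real hit on visual review, cut at about 60% in these data, passing the limit was not always enough; inconclusive means inhibition over the cutoff but images rejected on review; inactive means inhibition not above the cutoff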
HCT116 bCat-KO: beta-catenin-lacking colon tumor cell growth suppression; HCT116 beta-catenin knockout viability, CellTiter-Glo, 60 h; hits give low values; viability, % at 10 µM; 140,000 tested, 1.5% active; AID 818;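 active means viability at or under a set limit, the compound median less 4 SD, cut at about 6% in these data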
HCT116 PTEN-null: growth suppressors of cells with PTEN tumor suppressor deletion; HCT116 PTEN-null viability, CellTiter-Glo, 60 h; hits give low values; viability, % at 10 µM; 140,000 tested, 1.2% active; AID 827;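 active means viability at or below a set limit, 4 SD under the median of all tested compounds, cut at about 3.7% in these data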;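 further: PTEN knockout HCT116 line with beta catenin targeted HCT116 as companion control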
L major viab: reduces viability of Leishmania major promastigotes; inhibition, % at 10 µM; 200,000 tested, 9% active; resazurin fluorescence viability; in the data active means inhibition above about 50%;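 further: promastigotes grown with compound for 44 hours at 28 °C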
ROMK primary: modulators of human ROMK potassium channel; P48048; Tet-inducible ROMK, thallium flux fluorescence; actives lie on both sides; B-score at 10 µM; 130,000 tested, 2% active; AID 1918;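 active means signal ratio slope over the read window, or its plate-corrected B-score, at least 3 SD from the plate mean, either direction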;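 further: B-score of the F/F0 ratio slope over 7 to 12 s after thallium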
p97 ATPase inh: human p97 ATPase inhibition. recombinant p97 ATPase, Kinase-Glo ATP luminescence, 3 h. inhibition, % at 8 µM. 220,000 tested, 0.42% active. AID 1481; in the data active means inhibition above about 15%
Hits are given with their value. This is a sample that favours compounds with a hit; in the whole collection about 10% have one here.

What do the screens show for `C=CCN(c1ccccc1C(=O)O)S(=O)(=O)/C=C/c1ccccc1`?
L major viab: inactive; ROMK primary: inactive; p97 ATPase inh: inactive

What do the screens show for `COC(=O)NCC(c1cccnc1)N1CCOCC1` (stereo unspecified)?
HCT116 bCat-KO: inactive; HCT116 PTEN-null: inactive; L major viab: inactive; p97 ATPase inh: inactive

What do the screens show for `Cc1ccc(S(=O)(=O)N(CCCO)CC(O)CON=C2c3ccccc3-c3ccccc32)cc1` (stereo unspecified)?
HCT116 bCat-KO: inactive; HCT116 PTEN-null: inactive; L major viab: 100; p97 ATPase inh: inactive

What do the screens show for `CC1(C)CC(=O)C2=C(C1)N(c1ccc(F)cc1)C(=O)CC2c1cccnc1` (stereo unspecified)?
HCT116 bCat-KO: inactive; HCT116 PTEN-null: inactive; L major viab: inactive; p97 ATPase inh: inactive

Results for CCc1nnc(NC(=O)CSc2nnc(-c3c[nH]c4ccccc34)n2C)s1 ?
HCT116 bCat-KO: inactive; HCT116 PTEN-null: inactive; L major viab: inactive; p97 ATPase inh: inactive

Results for Cc1cc2ncn(/N=C/c3ccc([N+](=O)[O-])o3)c2cc1C ?
Insulin prom inh: inactive; HCT116 bCat-KO: 2.5; HCT116 PTEN-null: 1.6; L major viab: 99.1; p97 ATPase inh: inactive

What do the screens show for `Cc1cc(-c2nnc3n2CCCCC3)c(C)n1-c1ccccc1`?
HCT116 bCat-KO: inactive; HCT116 PTEN-null: inactive; L major viab: inactive; ROMK primary: inactive; p97 ATPase inh: inactive

How did Cc1cc(/C=N/n2cnnc2)c(C)n1-c1ccccc1 do in these assays?
Insulin prom inh: inactive; HCT116 bCat-KO: inactive; HCT116 PTEN-null: inactive; L major viab: inactive; p97 ATPase inh: inactive

Results for O=C(Nc1ccc2nc(-c3ccccc3)[nH]c2c1)c1cccs1 ?
Insulin prom inh: 77; HCT116 bCat-KO: inactive; HCT116 PTEN-null: inactive; L major viab: inactive; ROMK primary: inactive; p97 ATPase inh: inactive

What do the screens show for `CCN(CC(=O)NC(C)(C)C)C(=O)c1ccc2c(c1)S(=O)(=O)c1ccccc1C2=O`?
Insulin prom inh: inactive; L major viab: inactive; ROMK primary: inactive; p97 ATPase inh: inactive

How did c1ccc(N/N=C2\CCCc3ccccc32)nc1 do in these assays?
Insulin prom inh: inactive; L major viab: inactive; ROMK primary: inactive; p97 ATPase inh: inactive

What do the screens show for `COc1cccc(Cn2cccc(NC(=O)NC3CCCCC3)c2=O)c1`?
HCT116 bCat-KO: inactive; HCT116 PTEN-null: inactive; L major viab: 99; ROMK primary: inactive; p97 ATPase inh: inactive

How did CC(C)CNC(=O)c1ccc(NC(=O)c2cccs2)cc1 do in these assays?
Insulin prom inh: inactive; HCT116 bCat-KO: inactive; HCT116 PTEN-null: inactive; L major viab: 52.4; p97 ATPase inh: inactive

Results for c1cc(N2CCCC2)ccc1C(c1nnnn1C1CCCCC1)N1CCOCC1 (stereo unspecified) ?
Insulin prom inh: inactive; HCT116 bCat-KO: inactive; HCT116 PTEN-null: inactive; L major viab: 88; p97 ATPase inh: inactive

How did CN(CCNC(=O)c1cc2c(=O)n(C)c3ccccc3c2n1C)Cc1ccccc1 do in these assays?
HCT116 bCat-KO: 2.4; HCT116 PTEN-null: 3.3; L major viab: 69; p97 ATPase inh: inactive

What do the screens show for `CN=C1S/C(=C\c2cccn2-c2cccc(Br)c2)C(=O)N1C`?
Insulin prom inh: inactive; L major viab: inactive; ROMK primary: inactive; p97 ATPase inh: inactive

How did Cc1cnc(C(=O)Nc2cc(F)ccc2C)cn1 do in these assays?
L major viab: inactive; ROMK primary: inactive; p97 ATPase inh: inactive

What do the screens show for `O=C(Nc1ccc(Cl)c(C(F)(F)F)c1)c1ccco1`?
Insulin prom inh: inactive; HCT116 bCat-KO: inactive; HCT116 PTEN-null: inactive; L major viab: inactive; p97 ATPase inh: inactive

How did OCCC1CN(Cc2cccc(-n3cccn3)c2)CCN1Cc1ccccc1 (stereo unspecified) do in these assays?
L major viab: 79; ROMK primary: inactive; p97 ATPase inh: inactive

Results for COc1ccc(-n2c(N3CCN(C)CC3)nc3sc4c(c3c2=O)CCCCC4)cc1 ?
HCT116 bCat-KO: inactive; HCT116 PTEN-null: inactive; L major viab: 100; p97 ATPase inh: inactive

Results for COc1ccc(CCN2C(=O)CSC2=Nc2ccc(C(C)C)cc2)cc1OC ?
ROMK primary: inactive; p97 ATPase inh: inactive

How did CCN(CC)C(=O)C1CCN(Cc2ccc(Br)cc2)CC1 do in these assays?
HCT116 bCat-KO: inactive; HCT116 PTEN-null: inactive; L major viab: 92.0; ROMK primary: inactive; p97 ATPase inh: inactive

How did CCC(NC(=O)c1ccc([N+](=O)[O-])cc1[N+](=O)[O-])c1ccccc1 (stereo unspecified) do in these assays?
Insulin prom inh: inactive; HCT116 bCat-KO: inactive; HCT116 PTEN-null: inactive; L major viab: 92; ROMK primary: inactive; p97 ATPase inh: inactive

Results for CCN(CC(=O)NCc1ccc(F)cc1)CC(=O)Nc1ccc(S(=O)(=O)N2CCCC2)cc1 ?
L major viab: 98; ROMK primary: inactive; p97 ATPase inh: inactive

Results for O=C(CCCSc1nnnn1-c1ccccc1)c1ccc(F)cc1 ?
HCT116 bCat-KO: inactive; HCT116 PTEN-null: inactive; L major viab: inactive; ROMK primary: inactive; p97 ATPase inh: inactive

What do the screens show for `CCOC(=O)c1cn2cccnc2n1`?
Insulin prom inh: inactive; HCT116 bCat-KO: inactive; HCT116 PTEN-null: inactive; L major viab: inactive; ROMK primary: inactive; p97 ATPase inh: inactive

How did Cc1ccc(NC(=O)N(Cc2nc3ccccc3c(=O)[nH]2)Cc2cccs2)cc1 do in these assays?
Insulin prom inh: inactive; HCT116 bCat-KO: inactive; HCT116 PTEN-null: inactive; L major viab: inactive; ROMK primary: inactive; p97 ATPase inh: inactive

What do the screens show for `O=C(COC(=O)c1cc(C(F)(F)F)cc(C(F)(F)F)c1)NCc1ccc(Cl)cc1`?
Insulin prom inh: inactive; HCT116 bCat-KO: inactive; HCT116 PTEN-null: inactive; L major viab: 50.3; p97 ATPase inh: inactive

How did CCC(C(=O)NCCN1CCN(C)CC1)n1c(C)c2cnn(-c3ccccc3)c(=O)c2c1C (stereo unspecified) do in these assays?
Insulin prom inh: inactive; HCT116 bCat-KO: inactive; HCT116 PTEN-null: inactive; L major viab: inactive; p97 ATPase inh: inactive

What do the screens show for `CCOc1ccccc1NC(=O)CCN(c1ccc(C)cc1)S(=O)(=O)c1ccccc1`?
Insulin prom inh: inactive; HCT116 bCat-KO: inactive; HCT116 PTEN-null: inactive; L major viab: 81.4; ROMK primary: inactive; p97 ATPase inh: inactive

What do the screens show for `c1ccc(SCCN2CCc3ccccc3C2)cc1`?
Insulin prom inh: inactive; HCT116 bCat-KO: inactive; HCT116 PTEN-null: inactive; L major viab: inactive; ROMK primary: inactive; p97 ATPase inh: inactive

Results for Cc1ccc(-n2nnnc2SCC(=O)NC(C(=O)O)(c2ccccc2)c2ccccc2)cc1C ?
L major viab: inactive; ROMK primary: inactive; p97 ATPase inh: inactive

Results for CCN(Cc1ccccc1)C1CCN(Cc2ccc(SC)cc2)CC1 ?
L major viab: 84.9; ROMK primary: inactive; p97 ATPase inh: inactive

Results for CC1CC(C)CN(CCCSc2ccccc2)C1 (stereo unspecified) ?
Insulin prom inh: inactive; HCT116 bCat-KO: inactive; HCT116 PTEN-null: inactive; L major viab: 92; ROMK primary: inactive; p97 ATPase inh: inactive
